From article PMC4336329 (PLoS ONE, 2015)
In all, about 310,000 compounds went through this assay and about 14,000 (4.5%) showed an effect of 50% or more. Effects have a minus sign here. Shown is part of a subset that was picked to be rich in strong results.

Target: human ether-à-go-go-related gene (hERG) potassium channel (human, UniProt Q12809)
Assay: primary screen, population patch clamp on CHO cells stably expressing hERG; higher = less effect of the substance
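Also: peak tail current of the secondary pulse compared with the same well before compound.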

human ether-à-go-go-related gene (hERG) potassium channel, sequence (Q12809 whole entry, looked up): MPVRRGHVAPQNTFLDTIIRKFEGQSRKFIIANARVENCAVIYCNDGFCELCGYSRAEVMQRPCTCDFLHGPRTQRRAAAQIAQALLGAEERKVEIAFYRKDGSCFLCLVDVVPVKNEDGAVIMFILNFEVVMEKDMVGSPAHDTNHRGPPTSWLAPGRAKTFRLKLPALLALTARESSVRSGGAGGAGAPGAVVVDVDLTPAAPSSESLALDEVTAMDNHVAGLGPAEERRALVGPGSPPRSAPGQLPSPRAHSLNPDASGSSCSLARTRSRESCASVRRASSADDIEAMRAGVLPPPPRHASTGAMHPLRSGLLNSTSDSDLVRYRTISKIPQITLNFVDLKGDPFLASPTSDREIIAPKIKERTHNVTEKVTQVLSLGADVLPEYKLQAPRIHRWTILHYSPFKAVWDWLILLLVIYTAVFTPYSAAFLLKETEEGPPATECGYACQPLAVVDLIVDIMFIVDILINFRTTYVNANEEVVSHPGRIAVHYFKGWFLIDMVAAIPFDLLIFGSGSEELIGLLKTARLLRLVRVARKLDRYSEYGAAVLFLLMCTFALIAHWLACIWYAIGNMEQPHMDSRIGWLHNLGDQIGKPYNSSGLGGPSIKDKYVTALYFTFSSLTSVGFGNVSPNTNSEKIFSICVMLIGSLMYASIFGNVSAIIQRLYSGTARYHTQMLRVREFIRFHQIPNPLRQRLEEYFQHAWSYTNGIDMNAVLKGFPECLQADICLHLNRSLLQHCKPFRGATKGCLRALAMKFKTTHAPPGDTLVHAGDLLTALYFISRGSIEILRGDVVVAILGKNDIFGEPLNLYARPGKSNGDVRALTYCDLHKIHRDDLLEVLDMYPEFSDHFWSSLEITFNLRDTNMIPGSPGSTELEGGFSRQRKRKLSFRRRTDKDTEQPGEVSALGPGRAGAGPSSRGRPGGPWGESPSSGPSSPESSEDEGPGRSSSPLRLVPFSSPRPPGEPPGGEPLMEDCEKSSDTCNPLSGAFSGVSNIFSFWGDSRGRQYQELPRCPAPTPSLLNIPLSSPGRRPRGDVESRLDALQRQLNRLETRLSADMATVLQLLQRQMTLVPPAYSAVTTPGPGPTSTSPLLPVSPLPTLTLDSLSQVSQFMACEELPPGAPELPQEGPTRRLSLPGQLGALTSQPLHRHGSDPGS

In order of falling “hERG current change (%, negative = inhibition) at 10uM” value:
1. CNc1nc(-c2ccc3c(c2)CCN3C(=O)CC(C)(C)C)c(C)s1  38%
2. COc1cc(C(=S)N2CCOCC2)ccc1O  29.3%
3. O=C(CCN1CCOCC1)c1ccc(Cl)cc1  28.3%
4. C=CCN1CCN(C(=O)CCCc2ccccc2)CC1  26.1%
5. CCn1cc(C(=O)O)c(=O)c2cc3c(cc21)OCO3  20.5%
6. COc1cc(NC(=S)NC(=O)CC(C)C)ccc1NC(=O)c1cc2ccccc2o1  19.7%
7. CC(=O)Nc1cccc(NC(C)=O)n1  19.6%
8. C=CC#CC1(O)CC(C)[N+](C)(C)CC1C.[I-] (stereo not drawn)  17.4%
9. O=C(O)c1ccccc1SCC(=O)N1CCCCC1  15.2%
10. O=C(NCCOc1ccccc1)c1ccccc1SCC(=O)N1CCCC1  14.9%
11. CCCCCCCC(=O)N1c2ccccc2NC(=O)C1CC(=O)Nc1ccc(C(=O)O)cc1 (stereo not drawn)  13.6%
12. COC(=O)CNC(=O)c1ccccc1C  11.2%
13. COc1cccc(NC(=S)N(C)C2CCN(C)CC2)c1  11%
14. COC(=O)c1nc2cc3c(cc2c(C)c1C(=O)OC)OCO3  10.8%
15. COc1ccc(N2CCN(CC(=O)c3ccc(Cl)cc3)CC2)cc1  10.5%
16. CCc1ccc(OCC(=O)O/N=C(\N)c2ccncc2)c(Br)c1  10.2%
17. CCOc1ccc(C(=O)Nc2nnc(SCC(=O)NCC3CCCO3)s2)cc1OCC (stereo not drawn)  9.52%
18. CCCCn1c(N)c(N(CC(C)C)C(=O)CSC(C)C(=O)Nc2cc(C)on2)c(=O)[nH]c1=O (stereo not drawn)  9.14%
19. O=C(CCc1ccccc1)N1CCCC1  8.96%
20. COc1ccc(N2CCN(CCCN)CC2)cc1  8.6%
21. O=C1CCCC(O)=C1N=Nc1c(Cl)cc(Cl)cc1Cl  7.14%
22. CC(=O)Nc1cc2c(cc1C(=O)c1ccc(C)cc1)OCCO2  5.77%
23. C=CCn1cc(C(=O)OCC)c(=O)c2ccc(F)cc21  5.56%
24. Cc1c(C)n(CC(O)CNCCO)c2ccccc12.O=C(O)C(=O)O (stereo not drawn)  5.33%
25. CCOC(=O)N1CCN(C(=O)CCc2ccccc2)CC1  5.12%
26. COc1ccc(S(=O)(=O)N2CCCOC2CNC(=O)C(=O)NC2CCCC2)cc1 (stereo not drawn)  4.51%
27. CN1CCN(C(=O)CN(C)S(=O)(=O)c2cc(Cl)ccc2Cl)CC1  4.23%
28. CCCNC(=O)Nc1ccccc1C(=O)Nc1ccc(OC)cc1  2.77%
29. CC(C)OC(=O)CN1CCN(c2ccc(Cl)cc2)CC1  1.73%
30. CCCn1nc(Oc2nc(NCC)nc(NCC)n2)ccc1=O  1.1%
31. OCC1CCCN(C(=S)NCCc2ccccc2)C1 (stereo not drawn)  0.885%
32. COc1cc(CC(=O)N/N=C/c2ccccc2)c([N+](=O)[O-])cc1OC  0.219%
33. COc1ccc(-c2nnc(NC(=O)c3ccc(S(=O)(=O)N4CCCc5ccccc54)cc3)o2)cc1  0.175%
34. CC1(C)CC2CN(C(=O)Cc3ccccc3)C(C)(C2)C1 (stereo not drawn)  0.0688%
35. CS(=O)(=O)N1CCN(c2ccc(NC(=O)CSc3ccc(Cl)cc3)cc2)CC1  -0.247%
36. COc1ccc(CCN(C)C(=O)c2oc3ccccc3c2C)cc1OC  -0.562%
37. CSc1nc2ccc(NC(=O)C3CCCO3)cc2s1 (stereo not drawn)  -0.62%
38. CC(C)c1ccc(S(=O)(=O)c2cn(Cc3ccc(F)cc3)c3cc4c(cc3c2=O)OCO4)cc1  -1%
39. O=C(CCCC1=NS(=O)(=O)c2ccccc2N1)N1CCN(c2ccc([N+](=O)[O-])cc2)CC1  -1.34%
40. c1ccc(-c2cn(CC3CCCCC3)nn2)cc1  -1.74%
41. O=C(NCCc1ccccc1)C1CCN(S(=O)(=O)c2cccs2)CC1  -2.14%
42. CC1CC(C)CN(C(=O)CCc2ccccc2)C1 (stereo not drawn)  -2.16%
43. COc1ccc(/C=N/NC(=O)c2ccco2)cc1Cn1nc(C)cc1C  -2.47%
44. CC1(C)CC(=O)c2sc(N3CCCCC3)nc2C1  -2.83%
45. CCCCN(C)C(=O)c1cn(CC)c2nc(C)ccc2c1=O  -3.49%
46. O=C(NCc1ccc(Cl)cc1)C1CCN(S(=O)(=O)c2cccs2)CC1  -3.7%
47. CCCn1nnc(NC(=O)c2cccc(OCC(C)C)c2)n1  -3.93%
48. CC1CCCN(C(=O)CCc2ccccc2)C1 (stereo not drawn)  -5.7%
49. O=C(NCCc1ccc(Cl)cc1)C1CCN(S(=O)(=O)N2CCCCC2)CC1  -5.98%
50. O=C(CN1CCN(c2ccc(Cl)cc2)CC1)c1ccccc1  -6.33%
51. COC(=O)CN(C(=S)Nc1ccccc1)C1CC(=O)N(c2ccc(OC)cc2)C1=O (stereo not drawn)  -6.5%
52. O=C(CCS(=O)(=O)Cc1ccccc1)N1CCN(c2ccccc2)CC1  -7.79%
53. Cc1ccc(Cn2cc(S(=O)(=O)c3ccc(C(C)C)cc3)c(=O)c3cc4c(cc32)OCO4)cc1  -8.58%
54. O=C(NCc1ccccc1Cl)c1cccc(NC(=O)c2ccccc2)c1  -8.78%
55. COc1ccc(N2CCN(C(=O)CCc3ccccc3)CC2)cc1  -9.27%
56. CCCC(C)(C)NC(=O)CCCCC(=O)NC(C)(C)CCC  -9.49%
57. COc1ccc2oc(C(=O)N(C)Cc3ccc4c(c3)OCCO4)c(C)c2c1  -10.5%
58. O=C(CCCC(=O)N1CCN(c2ccccc2F)CC1)c1ccccc1  -10.7%
59. CCOC(=O)c1cn(Cc2ccc(C)cc2)c2cc(F)ccc2c1=O  -10.9%
60. CCn1cc(C(=O)OCC(=O)N(C)Cc2ccccc2)c(=O)c2ccc(C)nc21  -11.1%
61. Cc1ccc(C(=O)c2cc3c(cc2N)OCCO3)cc1  -11.4%
62. c1ccc(Cn2nnnc2C(c2ccccc2)N2CCN(c3nc4ccccc4s3)CC2)cc1 (stereo not drawn)  -11.7%
63. CN(Cc1nc2ccc(F)cc2[nH]1)Cc1nc(CC2CC2)no1  -12.3%
64. CN(CCc1nc2ccccc2[nH]1)Cc1nc(CC2CC2)no1  -13.7%
65. Clc1cccc(CNCCc2c[nH]c3ccccc23)c1.O=C(O)C(=O)O  -14%
66. O=C(NCCc1ccc(Cl)cc1)C1CCCN(S(=O)(=O)N2CCCCCC2)C1 (stereo not drawn)  -18.7%
67. O=C1C=C(c2ccccc2)C[C@H](c2cccs2)[C@H]1n1cnc([N+](=O)[O-])c1  -18.8%
68. O=C(CCS(=O)(=O)Cc1ccccc1)N1CCN(Cc2ccccc2)CC1  -22.1%
69. O=C(CCc1ccccc1)N1CCN(c2ccc(F)cc2)CC1  -23%
70. COc1ccc2oc(C(=O)N(C)CCOc3ccccc3)c(C)c2c1  -28.9%
71. Cc1c(C(=O)OCC(=O)N(C)Cc2ccccc2)oc2ccccc12  -29.4%
72. O=C(C(=O)N1CCOCC1)c1cn(Cc2ccc(F)cc2)c2ccccc12  -32%
73. O=C(NCc1cccs1)C1CCN(S(=O)(=O)c2cccs2)CC1  -32.1%
74. O=C(NCCc1ccccc1Cl)C1CCN(S(=O)(=O)c2cccs2)CC1  -34.8%
75. O=C(CCc1ccccc1)N1CCN(c2ccc(Cl)cc2)CC1  -35.1%
76. N#Cc1ccc(C(=O)CN2CCN(c3ccccc3)CC2)cc1  -42.8%
77. O=C(CCCC(=O)N1CCN(c2cccc(Cl)c2)CC1)c1ccccc1  -44.2%
78. CN(CCc1nc2ccc(Cl)cc2[nH]1)Cc1nc(CC2CC2)no1  -50.8%
79. O=C(NCCc1ccccc1)c1ccccc1SCC(=O)N1CCCC1  -51.3%
80. O=C(CCc1ccccc1)N1CCCN(C(=O)CCc2ccccc2)CC1  -51.5%
81. Cc1ccc(Cn2cc(C(=O)NN)c(=O)c3ccc(F)cc32)cc1  -51.6%
82. O=C(NCCc1ccc(Cl)cc1)C1CCN(S(=O)(=O)N2CCCC2)CC1  -52.3%
83. COc1ccc2oc(C(=O)N(C)Cc3ccc(OC(F)F)cc3)c(C)c2c1  -53.8%
84. CC(=O)c1ccc(N2CCN(C(=O)CCc3ccccc3)CC2)cc1  -54.1%
85. Cc1ccc(S(=O)(=O)c2cn(Cc3ccc(F)cc3)c3cc4c(cc3c2=O)OCO4)cc1  -55%
86. Cc1ccc(Cn2cc(C(=O)c3ccc(F)cc3)c(=O)c3cc4c(cc32)OCCO4)cc1  -57.1%
87. CC1CN(C(=O)CCc2ccccc2)C(C)CN1C(=O)CCc1ccccc1 (stereo not drawn)  -60.4%
88. O=C(NCc1ccccc1Cl)C1CCN(S(=O)(=O)c2cccs2)CC1  -63.4%
89. O=C(CCCc1ccccc1)N1CCN(c2ccc([N+](=O)[O-])cc2)CC1  -64.7%
90. CCn1cc(C(=O)N(C)Cc2ccc(OC(F)F)cc2)c(=O)c2ccc(C)nc21  -65.1%
91. CCCCCCN1CCN(c2ccc(Cl)cc2)CC1  -66.9%
92. Cc1c(C(=O)N(C)Cc2ccc(OC(F)F)cc2)oc2ccccc12  -69.9%
93. O=C(c1ccc(F)cc1)c1cn(Cc2ccc(F)cc2)c2cc3c(cc2c1=O)OCCO3  -71.1%
94. O=C(NCCc1ccc(Cl)cc1)C1CCN(S(=O)(=O)c2cccs2)CC1  -71.2%
95. O=C(CCCC(=O)N1CCN(c2ccc([N+](=O)[O-])cc2)CC1)c1ccccc1  -72%
96. O=C(CCN1CCN(c2ccc([N+](=O)[O-])cc2)CC1)c1ccc(Cl)cc1  -72.4%
97. O=C(CCc1ccccc1)N1CCN(c2ccc([N+](=O)[O-])cc2)CC1  -73.1%
98. O=C(CN1CCN(c2ccc([N+](=O)[O-])cc2)CC1)c1ccccc1  -75%
99. O=C(CCS(=O)(=O)Cc1ccccc1)N1CCN(c2ccc([N+](=O)[O-])cc2)CC1  -81.6%
